Activity calls are given as the source filed them. Cut-off read from the data, not from the text of the source: active = inhibition above about 31%; inactive = the rest.

For this experiment, the target named is N-formyl peptide receptor 2 (Homo sapiens) (UniProt P25090). Nature of the experiment: human FPR2 ligand displacement single-point screen – cell-based, flow cytometry, single concentration (AID 765). The conditions noted are these: FPRL1-expressing cells, fluorescent ligand binding inhibition, stronger effect = higher value; at 5.1 µM unless noted.
Sequence of N-formyl peptide receptor 2 (Homo sapiens) (P25090 whole entry, looked up): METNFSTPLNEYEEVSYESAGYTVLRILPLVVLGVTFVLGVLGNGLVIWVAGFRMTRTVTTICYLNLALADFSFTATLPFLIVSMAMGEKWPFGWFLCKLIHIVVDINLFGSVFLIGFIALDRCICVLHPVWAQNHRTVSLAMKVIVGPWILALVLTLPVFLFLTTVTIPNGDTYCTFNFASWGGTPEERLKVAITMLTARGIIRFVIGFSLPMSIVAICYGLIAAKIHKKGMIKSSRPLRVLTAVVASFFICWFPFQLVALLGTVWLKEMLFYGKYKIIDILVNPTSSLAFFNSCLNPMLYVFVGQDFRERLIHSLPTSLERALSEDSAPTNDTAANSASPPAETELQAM
In general, inhibition refers to the change of the read-out against control, counted positive when it falls. `O=C(O)/C=C/C(=O)N1CCN(c2nc(-c3ccccc3)c3ccccc3n2)CC1`: the inhibition is 6.6% [at 5.7 µM] (inactive).

As for `COc1ccc(-c2cn3cccnc3n2)cc1NC(=O)C1CCCCC1`, the inhibition was 1.2% [at 6.3 µM] (inactive).

`Cc1ccc2nc(N3CCN(c4ccccc4Cl)CC3)nc(-c3ccccc3)c2c1`: the inhibition was 33.4% [at 5.4 µM] (active).

Take `O=C(c1cccc(F)c1)N1CCN(c2nc(-c3cccs3)cc(C(F)(F)F)n2)CC1`: the inhibition was -12.6% (inactive).

Take `COc1ccc(-c2cn3cccnc3n2)cc1NC(=O)c1ccco1`: the inhibition is -8.1% [at 6.7 µM] (inactive).

In the case of `COc1ccc(-c2cn3cccnc3n2)cc1NC(=O)c1cccc(Cl)c1`, the inhibition was 25.4% [at 5.9 µM] (inactive).

For `COc1ccc(-c2cc(C(F)(F)F)nc(N3CCN(c4ccc(F)cc4)CC3)n2)cc1OC`, the inhibition is 5.4% [at 4.8 µM] (inactive).

In the case of `COc1ccc(CC(=O)Nc2cc(-c3cn4cccnc4n3)ccc2OC)cc1`, the inhibition was 64.2% [at 5.7 µM] (active).

With `COc1ccc(-c2cn3cccnc3n2)cc1NC(=O)c1ccc(OC)c(OC)c1`, the inhibition was -6% [at 5.5 µM] (inactive).

Regarding `CCCCOc1ccc(C(=O)Nc2cc(-c3cn4cccnc4n3)ccc2OC)cc1`, the inhibition is 1.7% [at 5.3 µM] (inactive).

As to `CC(N)C(=O)N1CCN(c2nc(-c3ccccc3)c3cc([N+](=O)[O-])ccc3n2)CC1` (stereo not drawn), the inhibition is 3.9% [at 5.5 µM] (inactive).

On to `Cc1ccc(-c2cc(C(F)F)nc(N3CCN(Cc4ccccc4)CC3)n2)cc1`, for which the inhibition was -4.2% [at 5.6 µM] (inactive).

As for `Clc1ccccc1N1CCN(c2nc(-c3ccccc3)c3cc(Br)ccc3n2)CC1`, the inhibition was 5.1% [at 4.6 µM] (inactive).

The values are drawn from PubChem BioAssay AID765 (NMMLSC, 2007).
